Test systems include NCI-H23 lung; NCI-H522 lung; MDA-MB-231 breast; M14 melanoma; SK-MEL-5 melanoma; UACC-62 melanoma; LOX IMVI melanoma; CCRF-CEM leukemia; MOLT-4 leukemia; SR leukemia; OVCAR-8 ovarian; OVCAR-5 ovarian; OVCAR-4 ovarian; IGROV1 ovarian; HS 578T breast; NCI/ADR-RES ovarian; T-47D breast; MCF7 breast; HCT-116 colon; KM12 colon.
Holding throughout (test): NCI-60 one-dose screen, 48 h (100 = growth as untreated, 0 = no growth, -100 = all killed)
Conditions in all cases: 10 µM

The panel holds about 83,000 compounds, 20% with a hit somewhere; the sample as a whole holds those more often.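 Values shown are percent growth following 48 h exposure of cells in 96-well plates to a single concentration of compound; below 10 was considered active.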 Values without a mark were called inactive. Calls of active or inactive are those of the source.

Consider `CC(=O)O[C@@H]1[C@@H]2O[C@H]2[C@@](C)(O)C(=O)[C@@H](C)C/C=C/[C@H]2[C@@H]3O[C@]3(C)[C@@H](C)C3[C@H](Cc4ccccc4)NC(=O)[C@@]312` (some centres not stated), for which the growth in the experiment on NCI-H23 lung was 70.4%; in the experiment on NCI-H522 lung it was 18.2%; with MDA-MB-231 breast, 22%; in the experiment on M14 melanoma it was 65.2%; in the experiment on SK-MEL-5 melanoma, 71%; in the experiment on UACC-62 melanoma, 78.8%. The growth in the experiment on LOX IMVI melanoma was 14.7%; with CCRF-CEM leukemia it was 44.2%; in the experiment with MOLT-4 leukemia, 67.9%; with SR leukemia it was 60.7%; with OVCAR-8 ovarian it was 84.4%; with OVCAR-5 ovarian, 96.3%. The growth was 55.8% in the experiment with OVCAR-4 ovarian; 54.7% in the experiment on IGROV1 ovarian; 4.92% (active) with HS 578T breast; 82% with NCI/ADR-RES ovarian; 33.6% in the experiment with T-47D breast; 56.8% in the experiment on MCF7 breast. For the same molecule, the growth in the experiment on HCT-116 colon is 54.9%; in the experiment on KM12 colon, 66.6%.
On to `C[C@@H]1CCC/C=C/[C@H]2C[C@@H](O)C[C@@H]2[C@@H](O)/C=C/C(=O)O1`, for which the growth in the experiment with NCI-H23 lung was 5.85% (active); with NCI-H522 lung, -26.3% (active); in the experiment on MDA-MB-231 breast it was -62.2% (active); in the experiment on M14 melanoma it was 6.74% (active); in the experiment on SK-MEL-5 melanoma, -92.8% (active); with UACC-62 melanoma, 25.9%. The growth in the experiment on LOX IMVI melanoma was -70% (active); in the experiment with CCRF-CEM leukemia it was 12.3%; in the experiment with MOLT-4 leukemia it was 1.42% (active); with SR leukemia, 1.7% (active); in the experiment on OVCAR-8 ovarian, 3.04% (active); in the experiment with OVCAR-5 ovarian, 30.5%. Further, the growth in the experiment on OVCAR-4 ovarian was 22.1%; in the experiment on IGROV1 ovarian, 5.5% (active); in the experiment on HS 578T breast it was 42%; in the experiment on NCI/ADR-RES ovarian, 9.17% (active); in the experiment with T-47D breast, 7.4% (active); in the experiment with MCF7 breast, 10.8%. Besides, the figures for the growth with HCT-116 colon and with KM12 colon were -1.47% (active) and 14.9%, respectively.
In the case of `Cc1ccc(CNc2nc3ccc(OC/C(=C/F)CN)cc3o2)cn1`, the growth in the experiment on NCI-H23 lung is 88.4%; in the experiment with MDA-MB-231 breast, 79.6%; with M14 melanoma, 99.8%; in the experiment with SK-MEL-5 melanoma, 98%; in the experiment on UACC-62 melanoma, 90.8%; with LOX IMVI melanoma, 88.4%. Moreover, the growth was 105% in the experiment on CCRF-CEM leukemia; 99.8% in the experiment on MOLT-4 leukemia; 101% with SR leukemia; 108% in the experiment on OVCAR-8 ovarian; 103% in the experiment with OVCAR-5 ovarian; 88.1% in the experiment with OVCAR-4 ovarian. Besides, the growth with IGROV1 ovarian was 78.5%; in the experiment with HS 578T breast it was 101%; in the experiment on NCI/ADR-RES ovarian it was 102%; with T-47D breast, 101%; in the experiment on MCF7 breast, 88.8%; in the experiment with HCT-116 colon, 100%. Moreover, the growth in the experiment on KM12 colon is 103%.
For `COc1cccc2c1cc([N+](=O)[O-])c1c(C(=O)O)cc3c(c12)OCO3`, the growth in the experiment with NCI-H23 lung was 102%; in the experiment with NCI-H522 lung, 95.9%; in the experiment on MDA-MB-231 breast, 106%; with M14 melanoma, 103%; with SK-MEL-5 melanoma it was 102%; in the experiment with UACC-62 melanoma, 103%. Also, the growth in the experiment on LOX IMVI melanoma is 100%; in the experiment on CCRF-CEM leukemia, 96.6%; with MOLT-4 leukemia, 99.6%; in the experiment with SR leukemia, 106%; with OVCAR-8 ovarian, 102%; in the experiment with OVCAR-5 ovarian it was 106%. Besides, the growth in the experiment with OVCAR-4 ovarian was 108%; in the experiment on IGROV1 ovarian, 106%; with HS 578T breast, 105%; in the experiment with NCI/ADR-RES ovarian, 107%; with T-47D breast, 95.8%; with MCF7 breast it was 94.9%. For the same molecule, the growth is 101% with HCT-116 colon and 104% in the experiment on KM12 colon.
For the molecule `CC1=C(CN(O)C(N)=O)C2=C(C)C3(CC3)[C@](C)(O)C(=O)C2=C1`, the growth in the experiment with NCI-H23 lung is 10.7%; in the experiment with NCI-H522 lung, -7.03% (active); in the experiment on MDA-MB-231 breast, 12.4%; with M14 melanoma, -55.4% (active); with SK-MEL-5 melanoma it was 85.8%; in the experiment with UACC-62 melanoma, 14.4%. Further, the growth with LOX IMVI melanoma was 56%; with CCRF-CEM leukemia, 1.19% (active); with MOLT-4 leukemia, 76.2%; in the experiment with SR leukemia it was -4.72% (active); in the experiment on OVCAR-8 ovarian, 6.82% (active); with OVCAR-5 ovarian it was 10.3%. For the same molecule, the growth with OVCAR-4 ovarian is 13.7%; with IGROV1 ovarian it was 29%; in the experiment on HS 578T breast, 33.7%; in the experiment on NCI/ADR-RES ovarian it was 15.9%; in the experiment with T-47D breast, 6.89% (active); with MCF7 breast it was 3.76% (active). Moreover, the growth in the experiment on HCT-116 colon was 7.48% (active); in the experiment with KM12 colon it was -1.93% (active).
Take `COc1cc2c(O[C@@H]3OC[C@H](OC(C)=O)[C@H](OC(C)=O)[C@H]3O)c3c(c(-c4ccc5c(c4)OCO5)c2cc1OC)C(=O)OC3`: the growth with NCI-H23 lung was 46.3%; in the experiment on NCI-H522 lung it was 4.7% (active); with MDA-MB-231 breast, 13.7%; in the experiment on M14 melanoma, -17.9% (active); with LOX IMVI melanoma, -53.7% (active); in the experiment on CCRF-CEM leukemia it was 20.1%. In addition, the growth in the experiment with MOLT-4 leukemia was 13.7%; in the experiment with SR leukemia, 2.16% (active); with OVCAR-8 ovarian it was 24.3%; in the experiment with OVCAR-5 ovarian it was 73%; in the experiment on OVCAR-4 ovarian, 51.4%; in the experiment on IGROV1 ovarian, 47.9%. Moreover, the growth in the experiment with HS 578T breast is 60.3%; in the experiment on NCI/ADR-RES ovarian, 37.7%; in the experiment with T-47D breast, -2.78% (active); in the experiment on MCF7 breast, 36.9%; in the experiment on HCT-116 colon, 9.2% (active); in the experiment with KM12 colon it was 27.8%.
On to `NC1CCc2cc(O)c(O)cc2C1` (configuration not stated), for which the growth in the experiment on NCI-H23 lung was 91.8%; in the experiment with NCI-H522 lung, 92.3%; in the experiment on MDA-MB-231 breast, 101%; with M14 melanoma, 83.5%; in the experiment on SK-MEL-5 melanoma it was 87.4%; in the experiment with UACC-62 melanoma it was 99.4%. For the same molecule, the growth in the experiment with LOX IMVI melanoma is 70.9%; with CCRF-CEM leukemia it was 48%; in the experiment on MOLT-4 leukemia it was 66%; in the experiment on SR leukemia, -24.1% (active); in the experiment with OVCAR-8 ovarian, 101%; in the experiment on OVCAR-5 ovarian it was 91.4%. For the same molecule, the growth was 98.7% in the experiment on OVCAR-4 ovarian; 97.9% with IGROV1 ovarian; 100% with HS 578T breast; 85.6% with NCI/ADR-RES ovarian; 88.9% in the experiment with T-47D breast; 63.6% with MCF7 breast. Besides, the growth was 58.1% in the experiment on HCT-116 colon and 97.5% in the experiment with KM12 colon.
